The whole screen tested about 330,000 compounds, of which about 1,900 (0.58%) were called active. Inconclusive results (about 4%) are left out. Rule as the data show it: inconclusive = inhibition above about 70% without an active follow-up result; inactive = below that. These entries were drawn from the full list. Potency and affinity values are given separately.

Broadly, the inhibition is the drop in the measured response relative to a control, in per cent.

The nature of this experiment: M. tuberculosis growth inhibition, HTS (AID 449762).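 Also: bacterial growth assessed after seven days of incubation.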 Particulars: M. tuberculosis H37Rv growth inhibition, 7H9 media; at 25 µM; active compounds read high.
With `Nc1nc2ccccc2n1CCN1CCCC1`, the inhibition is -1.87% (inactive). Regarding `CC(C)(C)c1ccc(C(=O)O)c(C(=O)c2ccccc2)c1`, the inhibition was -4.75% (inactive).

On to `Brc1cnc2nc(SC/C=C/c3ccccc3)[nH]c2c1`, for which the inhibition was -5.71% (inactive).

Consider `COc1ccccc1C(=O)NCC1CCN(c2ccc(S(=O)(=O)N3CCOCC3)cc2)CC1`, for which the inhibition was 2.24% (inactive). With `COc1cccc(C(=O)NCC2CCN(c3ccc(S(=O)(=O)N4CCOCC4)cc3)CC2)c1` the figure was -13.8% (inactive); with `CC(=O)NS(=O)(=O)c1ccc(NS(=O)(=O)c2ccccc2[N+](=O)[O-])cc1`, 3.53% (inactive); with `CCCCNC(=O)CN(c1cc(C(F)(F)F)ccc1Cl)S(C)(=O)=O`, -6.63% (inactive). In the case of `CCN(CC)CCCC(C)NC(=O)c1ccc(C(F)(F)F)cc1` (stereo not given) it was -7.51% (inactive); in that of `O=C(CCN1CCCC1)Nc1ccccc1`, 22.9% (inactive). In the case of `Cc1cc(N2CCN(C)CC2)nc2ccc(NC(=S)N3CCCCCC3)cc12` it was 3.75% (inactive); in that of `Cc1ccc(C)c(N2CCN(C(=S)Nc3ccc4nc(N5CCOCC5)cc(C)c4c3)CC2)c1`, -4.9% (inactive). As for `CCN(CCCNC(=O)CNC(=O)c1nn(-c2ccc(OC)cc2)c(=O)c2ccccc12)c1cccc(C)c1`, the inhibition is 8.46% (inactive).

`Cc1cc2c(cc1C)CSC(c1ccccc1O)SC2`: the inhibition is 13.6% (inactive). On to `Cc1cc2c(cc1C)CSC(c1ccc3ccccc3c1O)SC2`, for which the inhibition was -4.57% (inactive).

Consider `CCOc1ccc2oc(=O)cc(CN3CCN(C(=O)c4ccco4)CC3)c2c1`, for which the inhibition is 4.6% (inactive).

Consider `Cc1ccc[n+](CC(=O)/C=C2\N(C)c3ccccc3C2(C)C)c1`, for which the inhibition was -2.49% (inactive). For `CN1/C(=C\C(=O)C[n+]2cccc(C(N)=O)c2)C(C)(C)c2ccccc21`, the inhibition was 0.09% (inactive). As to `Cn1c(N)c(C(=O)COC(=O)c2ccc(Br)o2)c(=O)n(C)c1=O`, the inhibition was 1.58% (inactive).

For `CN1/C(=C\C(=O)COC(=O)c2ccc(O)cc2)C(C)(C)c2ccccc21`, the inhibition was -3.13% (inactive). In the case of `CN1/C(=C\C(=O)COC(=O)c2ccco2)C(C)(C)c2ccccc21` it was 0.58% (inactive); in that of `Cn1c(N)c(C(=O)COC(=O)c2ccco2)c(=O)n(C)c1=O`, 1.11% (inactive). Turning to `COc1ccc(Cl)cc1NC(=O)CSc1nnc(-c2ccco2)o1`, the inhibition is -2.66% (inactive).

As for `O=C(OCC(=O)N1CCCCC1)c1c[nH]c(=O)[nH]c1=O`, the inhibition is -1.77% (inactive). In the case of `COc1ccccc1C(=O)NC(CCSC)C(=O)NNC(=O)c1ccccc1O` (stereo not given) it was -6.8% (inactive). Turning to `CC(C)(C)C(=O)O/N=C(\N)c1ccc(Oc2cc(Cl)cc(Cl)c2)c([N+](=O)[O-])c1`, the inhibition is 0.8% (inactive).

Take `CCCCN1CC(O)=C(c2nc3ccccc3[nH]2)C1=N`: the inhibition is -10.6% (inactive).

In the case of `COc1ccc(NC(=O)N(C)C[C@H]2Oc3ccc(NC(=O)Cc4ccccc4)cc3C(=O)N([C@H](C)CO)C[C@@H]2C)cc1`, the inhibition is -4.97% (inactive).

In the case of `COc1ccc(C(=O)NCC(c2ccc3c(c2)OCO3)N2CCN(c3ccc(OC)cc3)CC2)cc1` (stereo not given), the inhibition was 7.52% (inactive). With `O=C(COc1ncnc2cc([N+](=O)[O-])ccc12)NC1CCCCC1` the figure was -3.77% (inactive); with `CCOC(=O)c1ccc(NC(=O)CSc2nc(C)nc3c2c(=O)n(C)c(=O)n3C)cc1`, -9.19% (inactive). For the compound `CCCC/C(=N/O)c1c(C)[nH]c2ccccc12`, the inhibition is -0.42% (inactive).

For `CCc1sc2nc(SCC(=O)Nc3cc(C)on3)n(-c3cccc(OC)c3)c(=O)c2c1C`, the inhibition is -0.05% (inactive). In the case of `COc1ccc2c(c1)CCc1c(C(=O)Nc3c(C)nn(Cc4ccccc4)c3C)noc1-2` it was 0.29% (inactive); in that of `Cc1c(NC(=O)c2noc3c2CCc2ccccc2-3)c(=O)n(-c2ccccc2)n1C`, 43% (inactive).

As to `CC(C)(C)c1nnc(NC(=O)CCS(=O)(=O)Cc2ccccc2)s1`, the inhibition is -8.95% (inactive). Regarding `O=C(Cc1ccc(Br)cc1)NC1CCSC1=O` (stereo not given), the inhibition was -3.33% (inactive). Turning to `O=C(c1cccs1)N1CCN(c2cccc(Cl)c2)CC1`, the inhibition is 0.26% (inactive). With `O=C(Cn1ccsc1=NC(=O)C(F)(F)F)c1ccccc1` the figure was -3.48% (inactive). For the compound `CC(=O)NC12CC3CC(C1)CC(C(=O)Nc1nc4ccc(S(C)(=O)=O)cc4s1)(C3)C2`, the inhibition is -8.67% (inactive). With `CC(=O)NC12CC3CC(C1)CC(C(=O)Nc1nccs1)(C3)C2` the figure was -0.32% (inactive); with `Cc1ccc2c(c1)c(C1=NC(=S)NC1=O)c(O)n2C`, -2.95% (inactive).

Take `Cn1c(O)c(C2=c3ccccc3=NC2=O)[nH]c1=S`: the inhibition is 37% (inactive). Consider `C/C(=N\NC(=O)c1ccc(Cn2cc([N+](=O)[O-])cn2)o1)c1cccc(NC(=O)c2cccnc2)c1`, for which the inhibition is -0.38% (inactive). As for `Clc1cccc(C2Nc3cccc4cccc(c34)N2)c1`, the inhibition is 11.6% (inactive). For `O=C(c1ccccc1)c1ccc(OCCCCN2CCCCC2)cc1`, the inhibition is 3.79% (inactive). With `O=C(c1ccccc1)c1ccc(OCCCN2CCCC2)cc1`, the inhibition is -9.38% (inactive). In the case of `Cc1nc(Nc2c(Cl)cccc2Cl)sc1C(=O)Nc1ccccc1` it was 12% (inactive); in that of `Cc1nc(Nc2ccccc2)sc1C(=O)Nc1ccccc1`, 7.98% (inactive); in that of `CC(NC(=O)/C(C#N)=C/c1cccs1)c1ccccc1` (stereo not given), -1.56% (inactive). For `CCOCCN1CCN(c2nnc3n2-c2ccc(Cl)cc2C(c2ccccc2Cl)=NC3)CC1`, the inhibition is 4.83% (inactive). Take `Clc1ccc2c(c1)C(c1ccccc1Cl)=NCc1nnc(Br)n1-2`: the inhibition is 6.91% (inactive).

On to `Cn1c(=O)c2c(nc(SCCN3CCOCC3)n2C)n(C)c1=O`, for which the inhibition is 1% (inactive). In the case of `O=C(c1ccc(Oc2ccc([N+](=O)[O-])cc2)cc1)N1CCCCCC1` it was 20.3% (inactive). With `O=C(CCc1ccc(Oc2cc([N+](=O)[O-])cc([N+](=O)[O-])c2)cc1)NC1CCCC1` the figure was 30.8% (inactive); with `Cc1cc(C)nc(OC(C(=O)O)C(OCC(C)C)(c2ccccc2)c2ccccc2)n1` (stereo not given), -3.41% (inactive); with `Cc1cccc(C(=O)NC2CC(C)(C)NC(C)(C)C2)c1`, -6.34% (inactive). As to `Cc1ccc(S(=O)(=O)/N=C2/NC(=O)/C(=C/c3ccc(Br)o3)S2)cc1`, the inhibition was -2.8% (inactive). In the case of `COC(=O)c1ccc(CSc2nnc(CNC(=O)c3ccccc3F)o2)o1` it was 4.26% (inactive); in that of `CCc1c(C2(O)CCCCC2)[nH]c2ccc(C#N)cc12`, 5.4% (inactive).

Consider `Cc1c(C2(O)CCCCC2)[nH]c2cc(C(F)(F)F)ccc12`, for which the inhibition was 15.3% (inactive).

Regarding `Cc1nn(S(=O)(=O)c2ccc(C(C)C)cc2)c(C)c1S(=O)(=O)N1CCOCC1`, the inhibition is -4.31% (inactive). In the case of `Cc1nn(CC(=O)NCCCN2C(C)CCCC2C)c(=O)c2cc3occc3n12` (stereo not given) it was 5.96% (inactive). For `CCCc1nc([N+](=O)[O-])c(S(=O)(=O)c2ccccc2)n1CC(C)C`, the inhibition is 10% (inactive).

Consider `CCCn1c(CC)nc([N+](=O)[O-])c1Sc1ccc(C)cc1`, for which the inhibition was -12% (inactive).

In the case of `CN(CC(=O)Nc1ccc(OC(F)(F)F)cc1)C(=O)/C=C/c1ccco1`, the inhibition was 5.57% (inactive). Turning to `Cc1ccc(NC(=O)CN(C)C(=O)/C=C/c2ccc3c(c2)OCO3)cc1`, the inhibition is 6.72% (inactive).

Take `CCCCc1c(O)nc(SCC(=O)N2CCCCC2)[nH]c1=O`: the inhibition was 17.7% (inactive). In the case of `COc1ccc(-c2nnc(SCC(=O)NC3CCCC3)n2C)cc1` it was -3.82% (inactive). With `Cc1ccc(C(=O)/C=C/c2ccccc2)o1`, the inhibition is 4.37% (inactive). In the case of `Cc1ccc(C(=O)/C=C/c2ccc3c(c2)OCO3)o1` it was 1.84% (inactive). In the case of `CC1CCCCN1S(=O)(=O)c1cccc2nonc12` (stereo not given), the inhibition is -1.08% (inactive). In the case of `Cc1nn(Cc2ccccc2Cl)c2sc(C(=O)NC(C)(C)C)cc12` it was 30.5% (inactive); in that of `CCC(CC)NC(=O)c1cc2c(C)nn(Cc3ccccc3Cl)c2s1`, -1.27% (inactive); in that of `CCCNC(=O)CCNC(=O)c1ccc(C(C)(C)C)cc1`, -4.92% (inactive). For the compound `CCCCNC(=O)CCNC(=O)c1ccc(C(C)(C)C)cc1`, the inhibition was -8.34% (inactive).

Turning to `O=C(CSc1nnc(-c2c[nH]c3ccccc23)o1)N(Cc1ccccc1)c1ccc(F)cc1`, the inhibition is -6.56% (inactive).

`Cc1nc(SCc2nc3ccccc3[nH]2)c2oc3ccc(Br)cc3c2n1`: the inhibition was 18% (inactive). In the case of `Cc1ccccc1CN1C(=O)[C@H]2Cc3c([nH]c4ccccc34)C(C)(C)N2C1=O` it was -6.56% (inactive). Consider `Cc1ccccc1CN1C(=O)[C@@H]2Cc3c([nH]c4ccccc34)C(C)(C)N2C1=O`, for which the inhibition is 8.29% (inactive). In the case of `C/C=C(\C)C(=O)NCCN1C2=NC[C@H](C)N2C[C@@H]1Cc1ccc(OC)cc1` it was 0.12% (inactive). `CC(=O)c1ccc(N2CCC(c3cc(-c4ccc(Cl)cc4)n[nH]3)CC2)c([N+](=O)[O-])c1`: the inhibition is -1.54% (inactive). As to `COc1ccc(OC)c(-c2cc(C3CCN(c4cc(Cl)nc(N)n4)CC3)[nH]n2)c1`, the inhibition was -10.8% (inactive). As for `COc1ccc(-c2cc(C3CCN(c4ccc(C(C)=O)cc4[N+](=O)[O-])CC3)[nH]n2)cc1`, the inhibition is 2.56% (inactive). With `Nc1nc(Cl)cc(N2CCC(c3cc(-c4ccc(Cl)cc4)n[nH]3)CC2)n1` the figure was 4.43% (inactive). With `Cc1cc(OCC(=O)NCc2ccccn2)c2c(C)c(Cc3ccccc3)c(=O)oc2c1` the figure was 3.29% (inactive). In the case of `O=C(CN(Cc1cccs1)C(=O)CN1C(=O)COc2ccccc21)NCc1ccco1` it was -10.2% (inactive); in that of `COc1ccc(S(=O)(=O)N2CCN(C(=O)CCNC(=O)c3ccccc3Cl)CC2)cc1`, -12.2% (inactive). Regarding `COc1cc(OC)nc(Oc2cc(/C=N/O)ccc2OC)n1`, the inhibition was 6.12% (inactive). With `O=C(O)c1ccccc1NS(=O)(=O)c1ccc(NN=Cc2ccc(F)cc2)c([N+](=O)[O-])c1` the figure was 9.86% (inactive); with `OC1(c2ccc(F)cc2)CCN(Cc2nnnn2Cc2cccs2)CC1`, 5.23% (inactive).

The values above are taken from PubChem BioAssay AID449762 (Southern Research Specialized Biocontainment Screening …, 2010).
